Laboratory results taken from PubChem BioAssay (NCI).
Where “and” joins values, the source holds several entries; their conditions need not be identical. Equal values may be shown once. This is part of a sample that, as a whole, favours compounds with a hit. Of some 79,000 tested, about 15% had one in any assay. Some compounds were tested as several samples or in several runs, with calls that do not always agree. Calls of active or inactive are those of the source. Cut-off read from the data, not from the text of the source: active = growth inhibition above about 70%; inactive = the rest.

Assays:
[1] = NCI Yeast Anticancer Drug Screen. Data for the rad50 strain (AID 155);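 note: 0% = growth of vehicle-only cultures of the same strain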; conditions: S. cerevisiae rad50 strain growth inhibition, stronger effect = higher value
Procedure, shortened: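 Compounds were tested on a yeast strain with an engineered DNA damage repair alteration; the reported value is growth inhibition normalised to vehicle treatment.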

[2] = NCI Yeast Anticancer Drug Screen. Data for the mec2-1 strain (AID 157); conditions: S. cerevisiae mec2-1 strain, stronger effect = higher value
Procedure, shortened: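 Mutant yeast (mec2-1) grown with compound; growth inhibition relative to vehicle control reported.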

[3] = NCI Yeast Anticancer Drug Screen. Data for the sgs1 mgt1 strain (AID 161);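 note: 0% = growth of cultures given vehicle only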; conditions: S. cerevisiae sgs1 mgt1 strain, stronger effect = higher value
Procedure, shortened: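 Compounds are added to genetically altered yeast, and growth is compared with cultures given vehicle alone to give percent inhibition.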

[4] = NCI Yeast Anticancer Drug Screen. Data for the cln2 rad14 strain (AID 165);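 note: 0% = growth equal to vehicle treated cultures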; conditions: S. cerevisiae cln2 rad14 strain, stronger effect = higher value
Procedure, shortened: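 Readout is yeast growth inhibition versus vehicle-treated controls, using a strain with cln2 and rad14 alterations exposed to compound.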

[5] = NCI Yeast Anticancer Drug Screen. Data for the bub3 strain (AID 167); conditions: S. cerevisiae bub3 mutant strain, stronger effect = higher value
Procedure, shortened: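 Growth of a checkpoint-deficient yeast mutant is measured after compound exposure. Values represent inhibition relative to vehicle.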

[6] = NCI Yeast Anticancer Drug Screen. Data for the mlh1 rad18 strain (AID 175); conditions: S. cerevisiae mlh1 rad18 strain growth inhibition, stronger effect = higher value
Procedure, shortened: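 Genetically defined yeast (DNA repair-deficient) exposed to compounds; growth inhibition determined relative to vehicle.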

[7] = at 5.0 µM (retest, dose inferred, filed as 0.5)
[8] = at 50.0 µM (retest, dose inferred, filed as 5.0)

| Structure (SMILES) | growth inhibition [1, 7] | growth inhibition [1, 8] | growth inhibition ([1]; at 50.0 µM) | growth inhibition [2, 7] | growth inhibition [2, 8] | growth inhibition ([2]; at 50.0 µM) | growth inhibition [3, 7] | growth inhibition [3, 8] | growth inhibition ([3]; at 50.0 µM) | growth inhibition [4, 7] | growth inhibition [4, 8] | growth inhibition ([4]; at 50.0 µM) | growth inhibition [5, 7] | growth inhibition [5, 8] | growth inhibition ([5]; at 50.0 µM) | growth inhibition [6, 7] | growth inhibition [6, 8] | growth inhibition ([6]; at 50.0 µM) |
| --- | --- | --- | --- | --- | --- | --- | --- | --- | --- | --- | --- | --- | --- | --- | --- | --- | --- | --- |
| Cc1ccc(S(=O)(=O)C23C(N=NC2(C)C)C3(C)C)cc1 (stereo unspecified) | 10% (inactive) | 3% (inactive) | -4.7% (inactive) | 4% (inactive) | -3% (inactive) | -10.6% (inactive) | -16% (inactive) | 4% (inactive) | 1.25% (inactive) | 8% (inactive) | 15% (inactive) | -39.9% (inactive) | 15% (inactive) | -2% (inactive) | -45.8% (inactive) | -1% (inactive) | -16% (inactive) | 8.4% (inactive) |
| O=[N+]([O-])c1ccc(N/N=C(/C=N/Nc2ccc([N+](=O)[O-])cc2)C(O)C(O)C(O)CO)cc1 (stereo unspecified) | 44% (inactive) and 67% (inactive) | 97% (active) and 96% (active) | 97.7% (active) and 97.2% (active) | 48% (inactive) and 55% (inactive) | 99% (active) and 98% (active) | 97.8% (active) and 97.7% (active) | 44% (inactive) and 79% (active) | 98% (active) | 97.7% (active) and 97% (active) | 10% (inactive) and 27% (inactive) | 94% (active) and 96% (active) | 98% (active) and 97.8% (active) | 73% (active) and 90% (active) | 98% (active) | 98.2% (active) and 98.9% (active) | 70% (active) and 77% (active) | 98% (active) | 98.2% (active) and 97.6% (active) |
| COc1cccc(OCCC#N)c1 | 2% (inactive) | 27% (inactive) | -6.7% (inactive) and 72.8% (active) | -1% (inactive) | 0% (inactive) | 4.05% (inactive) and 4.85% (inactive) | -1% (inactive) | 12% (inactive) | -5.2% (inactive) and 31.4% (inactive) | -7% (inactive) | -1% (inactive) | -34.8% (inactive) and 20.4% (inactive) | -6% (inactive) | -5% (inactive) | -8.35% (inactive) and -22.1% (inactive) | 4% (inactive) | 19% (inactive) | -1.9% (inactive) and 44.9% (inactive) |
| O=C1c2ccccc2C(=O)N1CC[P+](c1ccccc1)(c1ccccc1)c1ccccc1 | 48% (inactive) | 79% (active) | 70.5% (active) and 58.6% (inactive) | 36% (inactive) | 87% (active) | 58.5% (inactive) and 46.8% (inactive) | 20% (inactive) | 69% (inactive) | 63.5% (inactive) and 62.5% (inactive) | -5% (inactive) | 47% (inactive) | 20.8% (inactive) and 40% (inactive) | 30% (inactive) | 79% (active) | 57.9% (inactive) and 43.3% (inactive) | 43% (inactive) | 85% (active) | 63.1% (inactive) and 54.9% (inactive) |
| COC(=O)CSC(=S)N1CCOCC1 | 2% (inactive) | 6% (inactive) | -6.85% (inactive) | 9% (inactive) | 4% (inactive) | -5.75% (inactive) | 4% (inactive) | 22% (inactive) | -5.3% (inactive) | 7% (inactive) | -4% (inactive) | -38% (inactive) | -3% (inactive) | -5% (inactive) | -10.1% (inactive) | 4% (inactive) | 5% (inactive) | 24.2% (inactive) |
| CC(=O)OCC1OC(n2c(=S)n(-c3ccccc3)c(=O)c3ccccc32)C(OC(C)=O)C(OC(C)=O)C1OC(C)=O (stereo unspecified) | 27% (inactive) | 27% (inactive) | 8.65% (inactive) and -2.35% (inactive) | 14% (inactive) | 14% (inactive) | -27.1% (inactive) and 5.4% (inactive) | 11% (inactive) | 11% (inactive) | 6.3% (inactive) and -28.1% (inactive) | 17% (inactive) | 17% (inactive) | 9.15% (inactive) and -3.95% (inactive) | 6% (inactive) | 6% (inactive) | 58.9% (inactive) and -30.1% (inactive) | 7% (inactive) | 7% (inactive) | 12.2% (inactive) and -0.5% (inactive) |
| CCSC(=NC)Nc1ccc(Oc2ccc(Cl)cc2)cc1 | 38% (inactive) | 90% (active) | 81.9% (active) | 39% (inactive) | 83% (active) | 67.8% (inactive) | 40% (inactive) | 99% (active) | 92.4% (active) | 33% (inactive) | 75% (active) | 71.1% (active) | 46% (inactive) | 72% (active) | 88.2% (active) | 46% (inactive) | 97% (active) | 81.6% (active) |
| CCCCN(CCCC)C(Cl)=Nc1ccccc1 | 35% (inactive) | 32% (inactive) | 80.9% (active) | 29% (inactive) | 24% (inactive) | 87.1% (active) | 31% (inactive) | 30% (inactive) | 88.2% (active) | 17% (inactive) | 19% (inactive) | 81% (active) | 33% (inactive) | 38% (inactive) | 82.4% (active) | 39% (inactive) | 57% (inactive) | 77.4% (active) |
| CC(=O)OC1OC(=O)C(C)(C(C)=O)C1C (stereo unspecified) | 19% (inactive) | 95% (active) | 89.9% (active) | 10% (inactive) | 96% (active) | 89.6% (active) | 25% (inactive) | 93% (active) | 89.9% (active) | 27% (inactive) | 81% (active) | 83.2% (active) | 23% (inactive) | 93% (active) | 89.2% (active) | 22% (inactive) | 96% (active) | 89.6% (active) |
| OCC1OC(n2cnc3c(=S)nc[nH]c32)C(O)C1O (stereo unspecified) | -3% (inactive) | -13% (inactive) | -0.9% (inactive) and -2.3% (inactive) | -14% (inactive) | -14% (inactive) | 8.35% (inactive) and -13.8% (inactive) | 0% (inactive) | 5% (inactive) | 6.65% (inactive) and -21.8% (inactive) | 20% (inactive) | -7% (inactive) | 24.9% (inactive) and -27% (inactive) | 0% (inactive) | -3% (inactive) | 14.9% (inactive) and -16.9% (inactive) | -13% (inactive) | -14% (inactive) | 3.2% (inactive) and -1.15% (inactive) |
| CN(C)CCC(=O)c1cccc([N+](=O)[O-])c1 | 10% (inactive) | 85% (active) | 39.3% (inactive) and 83.9% (active) | 13% (inactive) | 87% (active) | 4.1% (inactive) and 88.5% (active) | 12% (inactive) | 89% (active) | 11.4% (inactive) and 96% (active) | 7% (inactive) | 71% (active) | 31.4% (inactive) and 34.9% (inactive) | 2% (inactive) | 92% (active) | 14.5% (inactive) and 90.2% (active) | 11% (inactive) | 96% (active) | 33.4% (inactive) and 96.8% (active) |
| Fc1ccc(/C=C2\COCC3=C2NC(=S)NC3c2ccc(F)cc2)cc1 (stereo unspecified) | 32% (inactive) | 98% (active) | 88.6% (active) | 28% (inactive) | 99% (active) | 93% (active) | 72% (active) | 99% (active) | 91.2% (active) | 59% (inactive) | 99% (active) | 90.5% (active) | 77% (active) | 100% (active) | 90.7% (active) | 26% (inactive) | 98% (active) | 90.7% (active) |
| CCCCCCCCCCCCSC(=NC)NC | 65% (inactive) and 27% (inactive) | 99% (active) and 98% (active) | 99.5% (active) and 99.4% (active) | 48% (inactive) and 19% (inactive) | 100% (active) and 98% (active) | 99.7% (active) and 99.5% (active) | 80% (active) and 65% (inactive) | 99% (active) | 99.4% (active) and 99.1% (active) | 4% (inactive) and -9% (inactive) | 99% (active) | 96.2% (active) and 98% (active) | 91% (active) and 46% (inactive) | 100% (active) | 99.5% (active) and 99% (active) | 27% (inactive) and 24% (inactive) | 99% (active) and 98% (active) | 99.1% (active) and 98.8% (active) |
| c1ccc(N=c2cnc3c(ccc4ccccc43)o2)cc1 | 97% (active) | 93% (active) | 93.5% (active) | 97% (active) | 96% (active) | 95.5% (active) | 96% (active) | 95% (active) | 94.2% (active) | 99% (active) | 98% (active) | 98.6% (active) | 64% (inactive) | 84% (active) | 79.2% (active) | 97% (active) | 96% (active) | 96.8% (active) |
| O=C(NC(C(=O)O)c1ccccc1)OCc1ccccc1 (stereo unspecified) | -3% (inactive) | -3% (inactive) | -3% (inactive) and -15.4% (inactive) and 0.9% (inactive) | 1% (inactive) | 0% (inactive) | -28.1% (inactive) and -22.8% (inactive) and 0.9% (inactive) | -1% (inactive) | -2% (inactive) | -23.6% (inactive) and -3.2% (inactive) | 1% (inactive) | -2% (inactive) | -12.2% (inactive) and 88% (active) | -1% (inactive) | -2% (inactive) | -8.4% (inactive) and 21.4% (inactive) | 3% (inactive) | -1% (inactive) | -7.9% (inactive) and 2.55% (inactive) and 48.3% (inactive) |
| NC(C/[N+]([O-])=N/O)C(=O)O (stereo unspecified) | 18% (inactive) | 21% (inactive) | 40.7% (inactive) and 47.2% (inactive) and 57.1% (inactive) | 10% (inactive) | 13% (inactive) | 11.1% (inactive) and 22.1% (inactive) and 33.5% (inactive) | 46% (inactive) | 51% (inactive) | 36.2% (inactive) and 39.5% (inactive) and 48.1% (inactive) | 37% (inactive) | -28% (inactive) | 5.75% (inactive) and 1.45% (inactive) and 18.8% (inactive) | 46% (inactive) | 4% (inactive) | -0.3% (inactive) and 17.1% (inactive) and 21.9% (inactive) | 25% (inactive) | 38% (inactive) | 31.9% (inactive) and 35.6% (inactive) and 46.6% (inactive) |
| O=C(Nc1ccc(Cl)cc1)c1ccccc1O | 2% (inactive) | 8% (inactive) | 92.6% (active) and 4.9% (inactive) | 2% (inactive) | 11% (inactive) | 94.7% (active) and -13.8% (inactive) | 1% (inactive) | 33% (inactive) | 89% (active) and -5.25% (inactive) | 3% (inactive) | 6% (inactive) | 85.2% (active) and -12.8% (inactive) | 8% (inactive) | 13% (inactive) | 90.8% (active) and 3.8% (inactive) | 4% (inactive) | 9% (inactive) | 97.2% (active) and -0.55% (inactive) |
